According to PubChem BioAssay (Tox21):
Inconclusive results are not listed. Activity calls are given as the source filed them. Unless noted, the call rests on the fitted dose curve; in most records, active means well fitted curve in the direction sought with a large enough effect in the repeat runs; inconclusive means weak or mixed curves; inactive means no such curve, though single readings can be large; an effect the other way counts as inactive or inconclusive.

How the values were obtained:
[1] = qHTS assay to identify small molecule agonists of the peroxisome proliferator-activated receptor delta (PPARd) signaling pathway - cell viability counter screen (AID 743211); further: nearly all actives have a fitted effect of over 55% in size
Outline: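 Counter screen for cytotoxicity run in parallel with the PPARd reporter screen. Beta-lactamase reporter HEK293H cells exposed to compounds 17 h; ATP-based CellTiter-Glo luminescence quantified viability.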

[2] = target: Peroxisome proliferator-activated receptor delta (Homo sapiens) (UniProt Q03181); assay: qHTS assay to identify small molecule agonists of the peroxisome proliferator-activated receptor delta (PPARd) signaling pathway (AID 743212; calls by dose curve)
Peroxisome proliferator-activated receptor delta (Homo sapiens), sequence (Q03181 whole entry, looked up): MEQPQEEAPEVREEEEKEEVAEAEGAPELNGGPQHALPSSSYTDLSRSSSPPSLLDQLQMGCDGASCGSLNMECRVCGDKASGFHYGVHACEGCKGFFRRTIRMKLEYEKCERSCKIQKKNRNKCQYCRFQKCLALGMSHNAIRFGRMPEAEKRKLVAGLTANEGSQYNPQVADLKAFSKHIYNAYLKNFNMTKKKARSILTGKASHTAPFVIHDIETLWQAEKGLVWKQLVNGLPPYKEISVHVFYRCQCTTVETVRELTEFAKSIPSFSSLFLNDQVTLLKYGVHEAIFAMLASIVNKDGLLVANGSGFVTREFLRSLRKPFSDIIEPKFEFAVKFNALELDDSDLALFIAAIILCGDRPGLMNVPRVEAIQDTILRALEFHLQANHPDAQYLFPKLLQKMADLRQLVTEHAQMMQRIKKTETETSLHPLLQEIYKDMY
Outline: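 GeneBLAzer UAS-bla HEK293H cells carrying a PPARδ construct were exposed to compounds at 37 °C. Beta-lactamase activity was read by FRET fluorescence after 2 h at room temperature with LiveBLAzer B/G substrate.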

[3] = qHTS assay to identify small molecule antagonists of the peroxisome proliferator-activated receptor delta (PPARd) signaling pathway - cell viability counter screen (AID 743213); further: nearly all actives have a fitted effect of over 50% in size
Outline: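 PPARd-bla HEK293H cells (3000/well) got compound plus 300 nM L165041 agonist for 17 h at 37 C. Viability in the same wells came from CellTiter-Glo luminescence after 30 min at room temperature.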

[4] = target: Peroxisome proliferator-activated receptor delta (Homo sapiens) (UniProt Q03181); assay: qHTS assay to identify small molecule antagonists of the peroxisome proliferator-activated receptor delta (PPARd) signaling pathway (AID 743215; active means well fitted inhibition curve with a large enough effect in the signal ratio in the repeat runs, not every such curve was filed as active; the % refers to the signal ratio;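 further: cells stimulated with agonist L165041 at 300 nM final during compound exposure; series mostly up to about 62 µM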)
Outline: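 HEK293H UAS-bla, PPARd; agonist L165041 300 nM final with cpd in DMSO; 37 C 17 h; FRET substrate, RT 2 h; fluorescence intensity.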

[5] = target: Bile acid receptor (Homo sapiens) (UniProt Q96RI1); assay: qHTS assay to identify small molecule antagonists of the farnesoid-X-receptor (FXR) signaling pathway (AID 743217; active means well fitted inhibition curve with a large enough effect in the signal ratio in the repeat runs, not every such curve was filed as active; the % refers to the signal ratio)
Bile acid receptor (Homo sapiens), sequence (Q96RI1 whole entry, looked up): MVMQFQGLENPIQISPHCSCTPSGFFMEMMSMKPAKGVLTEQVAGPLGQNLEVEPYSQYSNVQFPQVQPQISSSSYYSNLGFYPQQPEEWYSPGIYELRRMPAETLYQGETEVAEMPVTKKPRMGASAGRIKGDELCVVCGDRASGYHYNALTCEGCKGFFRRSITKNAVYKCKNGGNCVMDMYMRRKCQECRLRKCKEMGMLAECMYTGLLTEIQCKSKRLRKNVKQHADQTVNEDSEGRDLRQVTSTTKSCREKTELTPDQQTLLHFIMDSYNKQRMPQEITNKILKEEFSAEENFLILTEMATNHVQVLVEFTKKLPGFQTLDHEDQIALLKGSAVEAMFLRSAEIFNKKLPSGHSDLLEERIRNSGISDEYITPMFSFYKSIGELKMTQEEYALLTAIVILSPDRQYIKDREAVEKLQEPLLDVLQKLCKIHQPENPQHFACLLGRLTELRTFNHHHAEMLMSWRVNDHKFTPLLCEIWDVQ
Outline: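 GeneBLAzer FXR-UAS-bla HEK 293T, CDCA-stimulated (50 uM final). Compound treatment 16 h, 37 °C. Detection: beta-lactamase cleavage of B/G FRET substrate, fluorescence.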

[6] = qHTS assay to identify small molecule agonists of the farnesoid-X-receptor (FXR) signaling pathway - cell viability counter screen (AID 743218); further: nearly all actives have a fitted effect of over 45% in size
Outline: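 Parallel cytotoxicity test: compound-treated (16 h, 37 C) HEK 293T FXR-bla reporter cells were lysed with CellTiter-Glo and luminescence recorded.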

[7] = target: Bile acid receptor (Homo sapiens) (UniProt Q96RI1); assay: qHTS assay to identify small molecule agonists of the farnesoid-X-receptor (FXR) signaling pathway (AID 743220; active means well fitted activation curve with a large enough effect in the signal ratio in the repeat runs, not every such curve was filed as active; the % refers to the signal ratio)
Outline: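 Beta-lactamase reporter under UAS control in GeneBLAzer FXR HEK 293T cells (5000/well) measured with LiveBLAzer FRET substrate after 2 h at room temperature. Compound exposure lasted 16 h at 37C.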

[8] = qHTS assay to identify small molecule antagonists of the farnesoid-X-receptor (FXR) signaling pathway - cell viability counter screen (AID 743221; active means well fitted cell-killing curve with a large enough effect in the repeat runs, not every such curve was filed as active; further: nearly all actives have a fitted effect of over 50% in size)
Outline: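 Multiplexed counter screen: viability of FXR-bla HEK 293T cells under agonist stimulation by chenodeoxycholic acid (50 uM, final) and test compound for 16 h at 37 C, measured by CellTiter-Glo luminescence in the reporter wells.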

[9] = target: Vitamin D3 receptor (Homo sapiens) (UniProt P11473); assay: qHTS assay to identify small molecule antagonists of the vitamin D receptor (VDR) signaling pathway (AID 743223; active means well fitted inhibition curve with a large enough effect in the signal ratio in the repeat runs, not every such curve was filed as active; the % refers to the signal ratio)
Vitamin D3 receptor (Homo sapiens), sequence (P11473 whole entry, looked up): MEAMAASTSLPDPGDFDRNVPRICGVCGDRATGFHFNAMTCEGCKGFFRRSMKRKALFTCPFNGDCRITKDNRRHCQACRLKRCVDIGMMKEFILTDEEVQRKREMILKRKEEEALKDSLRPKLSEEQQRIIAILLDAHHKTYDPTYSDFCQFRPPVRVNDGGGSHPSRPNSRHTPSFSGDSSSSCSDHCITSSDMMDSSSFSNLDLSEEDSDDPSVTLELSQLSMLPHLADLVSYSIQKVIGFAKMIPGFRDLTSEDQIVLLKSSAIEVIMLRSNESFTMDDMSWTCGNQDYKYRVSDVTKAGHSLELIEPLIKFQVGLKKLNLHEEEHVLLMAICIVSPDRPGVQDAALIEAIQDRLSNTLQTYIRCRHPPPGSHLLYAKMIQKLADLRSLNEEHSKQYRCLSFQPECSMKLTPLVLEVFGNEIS
Outline: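 Cells carrying a VDR-driven beta-lactamase reporter (VDR-bla) were co-treated with compound and 3 nM final 1alpha,25-dihydroxyvitamin D3 for 16 h at 37C; reporter activity was measured as FRET substrate fluorescence after 2 h at room temperature.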

[10] = target: Vitamin D3 receptor (Homo sapiens) (UniProt P11473); assay: qHTS assay to identify small molecule agonists of the vitamin D receptor (VDR) signaling pathway (AID 743222; calls by dose curve)
Outline: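 In VDR-bla cells, compound-induced beta-lactamase expression is quantified by FRET substrate fluorescence. Treatment lasts 16 h at 37C; substrate develops 2 h at room temperature.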

Measured: Potency

C[Si]1(C)O[Si](C)(C)O[Si](C)(C)O[Si](C)(C)O1
inactive: [1] | [2] | [3] | [4] | [5] | [6] | [7] | [8] | [9]

c1ccc(Oc2ccccc2)cc1
inactive: [1] | [2] | [3] | [4] | [5] | [6] | [7] | [8] | [9]

COc1ccc([N+](=O)[O-])cc1N
inactive: [1] | [2] | [3] | [4] | [5] | [6] | [7] | [8] | [10] | [9]

CCNc1ccccc1
inactive: [1] | [2] | [3] | [4] | [5] | [6] | [7] | [8] | [10] | [9]

C=Cc1ccc(C)cc1
inactive: [1] | [2] | [3] | [4] | [6] | [8] | [10] | [9]

O=C(O)CCCCCCCCC(=O)O
inactive: [1] | [2] | [3] | [4] | [5] | [6] | [7] | [8] | [10] | [9]

CC(=O)OC1CC(C)OC(C)O1 (stereo not drawn)
inactive: [1] | [2] | [3] | [4] | [5] | [6] | [7] | [8]

Nc1ccc(Cl)c(N)c1
inactive: [1] | [2] | [3] | [4] | [5] | [7] | [8] | [9]

CCOC(=O)n1ccn(C)c1=S
inactive: [1] | [2] | [3] | [4] | [5] | [6] | [7] | [8]

CC(=O)CC(C)(C)O
inactive: [1] | [2] | [3] | [4] | [5] | [6] | [7] | [10] | [9]

OCc1cccc(Oc2ccccc2)c1
inactive: [1] | [2] | [3] | [4] | [5] | [6] | [7] | [8] | [10] | [9]

COc1ccc(N)c(C)c1
inactive: [1] | [2] | [3] | [4] | [5] | [6] | [7] | [8] | [10] | [9]

CN/C(=C\[N+](=O)[O-])NCCSCc1csc(CN(C)C)n1
inactive: [1] | [2] | [3] | [4] | [6] | [8]

CC1(C)CC(N)CC(C)(CN)C1 (stereo not drawn)
inactive: [1] | [2] | [3] | [4] | [6] | [8]

CSc1ccc(Cl)cc1
inactive: [1] | [2] | [3] | [4] | [5] | [6] | [7] | [8] | [10] | [9]

CC(C)OC(=O)COc1ccc(Cl)cc1Cl
inactive: [1] | [2] | [3] | [4] | [5] | [6] | [7] | [8]

O=S(=O)(O)c1ccc(N=Nc2c(O)ccc3cc(S(=O)(=O)O)ccc23)cc1
inactive: [1] | [2] | [3] | [4] | [5] | [6] | [7] | [8] | [9]

CC(=O)Oc1ccc(C)cc1
inactive: [1] | [2] | [3] | [4] | [6] | [8]

CCO[Si](CCCN)(OCC)OCC
inactive: [1] | [2] | [3] | [4] | [5] | [6] | [7] | [8] | [9]

CC(=O)c1ccc(O)cc1
inactive: [1] | [2] | [3] | [4] | [5] | [6] | [7] | [8] | [10] | [9]

CC(C)CCCCCCCOC(=O)CCCCC(=O)OCCCCCCCC(C)C
inactive: [1] | [2] | [3] | [4] | [5] | [6] | [7] | [8] | [10] | [9]

CNC(=O)Oc1ccc2c(c1)[C@]1(C)CCN(C)[C@@H]1N2C
inactive: [1] | [2] | [3] | [4] | [5] | [6] | [7] | [8] | [10] | [9]

OC1C(O)C(O)C(O)C(O)C1O (stereo not drawn)
inactive: [1] | [2] | [3] | [4] | [5] | [6] | [7] | [8] | [9]

O=C(O)c1ccc(C(=O)O)c(C(=O)O)c1
inactive: [1] | [2] | [3] | [4] | [6] | [8]

CCCCC(C=O)CC (stereo not drawn)
inactive: [1] | [2] | [3] | [4] | [5] | [6] | [7] | [8] | [10]

COCCCN
inactive: [1] | [2] | [3] | [4] | [6] | [8]

COc1ccc(CCC(C)=O)cc1
inactive: [1] | [2] | [3] | [4] | [5] | [6] | [7] | [8] | [10] | [9]

N#Cc1ccccc1
inactive: [1] | [2] | [3] | [4] | [5] | [6] | [7] | [8] | [10] | [9]

O=C(O)c1ccccc1C(=O)O
inactive: [1] | [2] | [3] | [4] | [6] | [8]

NC(=S)NNC(N)=S
inactive: [1] | [2] | [3] | [4] | [5] | [7] | [8]

CC(C)(C)c1cc(Cc2cc(C(C)(C)C)c(O)c(C(C)(C)C)c2)cc(C(C)(C)C)c1O
inactive: [1] | [2] | [3] | [4] | [5] | [6] | [7] | [8] | [10] | [9]

Nc1nc(N)nc(-c2ccccc2)n1
inactive: [1] | [2] | [3] | [4] | [6] | [8]

NCCCCCCN
inactive: [1] | [2] | [3] | [4] | [6] | [8] | [10] | [9]

CC(C)OP(=O)(CP(=O)(OC(C)C)OC(C)C)OC(C)C
inactive: [1] | [2] | [3] | [4] | [5] | [6] | [7] | [8] | [10] | [9]

O=C1c2ccccc2CCc2ccccc21
inactive: [1] | [2] | [3] | [4] | [5] | [6] | [7] | [8]

CC(CCl)OP(=O)(OC(C)CCl)OC(C)CCl (stereo not drawn)
inactive: [1] | [2] | [3] | [4] | [5] | [6] | [7] | [8] | [10] | [9]

O=C1C(c2[nH]c3ccccc3c2O)=Nc2ccccc21
inactive: [1] | [2] | [3] | [4] | [5] | [6] | [7] | [8]

CC(=O)OCc1ccco1
inactive: [1] | [2] | [3] | [4] | [6] | [8] | [10] | [9]

COc1cc(OC)c(C(=O)CCCN2CCCC2)c(OC)c1
inactive: [1] | [2] | [3] | [4] | [6] | [8] | [9]

CC(C)CC(=O)CC(C)CC(C)C (stereo not drawn)
inactive: [1] | [2] | [4] | [5] | [6] | [7] | [8]

Cc1ccc([N+](=O)[O-])cc1S(=O)(=O)O
inactive: [1] | [2] | [3] | [4] | [6] | [8] | [9]

COc1ccccc1OCC(O)CO (stereo not drawn)
inactive: [1] | [2] | [3] | [4] | [6] | [8] | [10] | [9]

CCCOC(=O)c1ccccc1
inactive: [1] | [2] | [3] | [4] | [6] | [8] | [10] | [9]

N[C@H](Cc1c[nH]c2ccccc12)C(=O)O
inactive: [1] | [2] | [3] | [4] | [6] | [8] | [10] | [9]

CC(=O)CCC=C(C)C
inactive: [1] | [2] | [3] | [4] | [6] | [8] | [10] | [9]

CC(C)c1cccc(C(C)C)c1
inactive: [1] | [2] | [4] | [5] | [6] | [7] | [8] | [9]

C[C@]12CC[C@@H]3c4ccc(O)cc4CC[C@H]3[C@@H]1C[C@@H](O)[C@@H]2O
inactive: [1] | [2] | [3] | [4] | [6] | [8] | [9]

NCCN1CCNCC1
inactive: [1] | [2] | [4] | [6] | [8] | [10] | [9]

C=C(C)C(=O)OCC(C)C
inactive: [1] | [2] | [4] | [5] | [6] | [7] | [8] | [10] | [9]
